The source of these data is PubChem BioAssay AID588852 (The Scripps Research Institute Molecular Screening Center, 2011).

Broadly, the inhibition is the change of the read-out against control, counted positive when it falls.

The whole screen tested about 360,000 compounds, of which about 4,600 (1.3%) were called active. The sample holds actives, similar compounds and a random draw of the others, so the mix is not that of the screen. Unmarked numbers belong to inactive results.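 Rule for the calls: active = percent inhibition above its own plate's cutoff, namely the mean of that plate's compound wells plus 3 SD; inactive = the rest.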

Chain of Muscarinic acetylcholine receptor M1 (Homo sapiens) (P11229 whole entry, looked up): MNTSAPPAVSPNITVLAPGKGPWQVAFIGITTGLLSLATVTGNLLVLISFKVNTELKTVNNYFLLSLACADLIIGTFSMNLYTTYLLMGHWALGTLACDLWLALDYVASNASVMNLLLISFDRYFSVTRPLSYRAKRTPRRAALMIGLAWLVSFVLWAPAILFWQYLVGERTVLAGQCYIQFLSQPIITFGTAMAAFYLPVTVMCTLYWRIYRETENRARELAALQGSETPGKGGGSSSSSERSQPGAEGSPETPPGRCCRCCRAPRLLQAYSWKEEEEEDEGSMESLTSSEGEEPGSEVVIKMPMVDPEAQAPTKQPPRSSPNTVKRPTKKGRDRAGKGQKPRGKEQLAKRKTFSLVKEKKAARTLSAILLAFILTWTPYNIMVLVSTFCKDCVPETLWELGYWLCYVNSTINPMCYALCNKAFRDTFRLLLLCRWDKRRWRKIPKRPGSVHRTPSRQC

The assay addresses Muscarinic acetylcholine receptor M1 (Homo sapiens) (UniProt P11229). The assay is described as follows: CHRM1 blockers of acetylcholine calcium response – CHO-K1 cells, Fluo-8 calcium fluorescence, 1536-well, primary screen (AID 588852).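 Note: peak over basal fluorescence ratio during 140 s after agonist addition; 0% = ACh EC80 plus DMSO and 100% = DMSO alone without agonist.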 As to conditions: CHO-K1 hM1, Fluo-8 calcium fluorescence, ACh EC80 antagonist; at 3 µM; hits give high values.
`COc1ccc(/C=C2\SC(=S)N(CCC(=O)N3CCOCC3)C2=O)cc1OC`: the inhibition is -11%. For the compound `CN(Cc1ccc(F)cc1)C(=O)COc1ccc2ccccc2c1`, the inhibition is 24.7% (active). For `COc1cc(-c2nc(S(=O)(=O)c3ccc(Cl)cc3)c(N(C)C)o2)cc(OC)c1OC` the value was -1.63%; for `CCCc1noc2c1/C(=N\O)CCC2`, -7.37%. The same measure for `CCOC(=O)c1cc2cc(C)ccc2[nH]1`: 6.42%.

For the compound `CCc1nc2nc(C)c(NS(=O)(=O)c3ccc4c(c3)CCCC4)c(=O)n2[nH]1`, the inhibition is 12.2%.

For `Cc1cc(NC(=O)c2cc3ccccc3o2)no1`, the inhibition is 0.12%. As for `c1ccc(CNCc2ccc(CNCc3ccccc3)cc2)cc1`, the inhibition was 2.12%. The same measure for `CCN(CC)S(=O)(=O)c1ccc(N(C)Cc2ccc(C(F)(F)F)cc2)nc1`: 61.2% (active); for `Oc1cccc2cc(-c3ccncc3)cnc12`: -21.3%. For `CCOC(=O)c1ccccc1NS(=O)(=O)c1c(C)nc2sccn2c1=O`, the inhibition was 6.39%.

`CCCc1nc2ccccc2c(C(=O)OCc2nnc(-c3cc(OC)c(OC)c(OC)c3)o2)c1CC`: the inhibition is 24.3% (active). With `C=CCn1c(=O)c2ccccc2n2c(SCC(=O)N3CCCc4ccccc43)nnc12`, the inhibition is 10.1%. Turning to `CCCCNc1c(-c2cccc(Sc3ccc(OC)cc3)c2)nc2ccccn12`, the inhibition was 36.9% (active). For `O=C(NCCCn1ccnc1)C1CCCN(S(=O)(=O)c2cc(Cl)ccc2Cl)C1` (centres undefined) the value was 5.3%; for `CCOC(=O)C1=CC[C@@H](c2ccncc2)N(S(=O)(=O)c2ccc(C)cc2)C1`, 24.6%; for `O=C(NC1CCCCC1)c1ccc2c(=O)n(CC3CCCO3)c(=O)[nH]c2c1` (centres undefined), -13.8%. As to `COc1ccc(Cl)cc1-c1cc(C(=O)Nc2cc(OC)c(OC)c(OC)c2)[nH]n1`, the inhibition is 0.33%.

`CCNC(=O)C1(C)CCCN(C(=O)c2c(C)noc2C)C1` (centres undefined): the inhibition was -8.22%.

As to `COC(=O)CCCCC1=CCC2C(=O)C=C(O)C2C1` (centres undefined), the inhibition is 4.53%.

With `CCNC(=S)NNC(=O)C1CCN(Cc2ccccc2)CC1`, the inhibition was -7.27%. `O=C(Nc1cccc(Cl)c1)c1cncn1-c1ccc(F)cc1`: the inhibition was -4.54%.

With `CCc1nc2c(=O)[nH]cnc2o1`, the inhibition is -5.65%. The same measure for `O=S(=O)(Cc1nnnn1-c1ccc(Br)cc1)c1ccc(F)cc1`: -2.5%; for `CC(=O)c1ccc(S(=O)(=O)Nc2ccc(C(=O)NCC(c3ccccc3)N(C)C)cc2)cc1` (centres undefined): 16.4%; for `COc1cccc(CNc2nc(NCc3ccccc3OC)nc3ccsc23)c1`: 24.1%. For `NC(=O)c1nsc(C(=O)N(CC(=O)NCc2ccc(F)cc2)Cc2ccco2)c1N`, the inhibition is -9.5%. The same measure for `Cc1cc(C)cc(OCC(=O)Nc2ccc(S(=O)(=O)Nc3ccccn3)cc2)c1`: -5.97%; for `CCCC[C@@H]1CN=C(N)N1CCc1cc(C(F)(F)F)cc(C(F)(F)F)c1`: 51.9% (active); for `COc1cc2ccccc2cc1C(=O)Nc1ccncc1`: -10.8%. Consider `CCN(CC)S(=O)(=O)c1ccc(N(C)Cc2cccc(OC)c2OC)nc1`, for which the inhibition was 7.81%. Consider `O=C(Oc1ccc(-c2nnco2)cc1)c1ccc(F)c(S(=O)(=O)N2CCOCC2)c1`, for which the inhibition is 38.5% (active). For `NC(=O)CC[C@@H]1NC(=O)[C@@H]2CCCN2C(=O)c2cc([N+](=O)[O-])cc(F)c2NCCC[C@@H](C(N)=O)NC1=O` the value was -13.1%; for `CSCCC(NC(=O)c1ccccc1)C(=O)N1CCCCCCC1` (centres undefined), -10.3%. The same measure for `COc1ccccc1C(CNC(=O)c1ccc(C)c(S(=O)(=O)N2CCCCC2)c1)N(C)C` (centres undefined): 101% (active); for `CC1=C(C(=O)N(C(C)C)C(C)C)CC(CC(=O)NCCCCc2ccccc2)C(=O)N1CCC1=CCCCC1` (centres undefined): -20.5%; for `O=C(Cn1cnc2ccccc2c1=O)NCC1COc2ccccc2O1` (centres undefined): -3.89%. For `COc1cccc(CN(C)CC(O)COC(c2ccccc2)c2ccccc2C)c1` (centres undefined), the inhibition was 16.4%. Consider `Cc1ccc(S(=O)(=O)NC(C)C(=O)NCc2ccc(Cl)cc2)cc1` (centres undefined), for which the inhibition was 5.87%. For `CCCNC(=O)C1(C)CCN(Cc2csc(-c3ccc(Cl)cc3)n2)C1` (centres undefined) the value was 15.8%; for `CC(=O)n1cc([C@@H]2C=C(C(=O)N3CCN(Cc4ccc5c(c4)OCO5)CC3)O[C@H](OCc3ccc(CO)cc3)C2)c2ccccc21`, 15.6%. For `CC(C)(C)CC(=O)Nc1nc(C(N)Cc2ccc(C(F)(F)F)cc2)cs1` (centres undefined) the value was -6.85%; for `CC(C)CN1CCC1(C)C(=O)Nc1ccc(OC(F)F)cc1` (centres undefined), 1.99%; for `CCCCNC(=O)CSc1nc2ccc(NC(=O)CSc3nnc(COc4ccccc4C)n3C)cc2s1`, -13.4%. The same measure for `CCOc1ccc(CCNC(=O)COC(=O)C2CCN(S(=O)(=O)c3ccccc3)CC2)cc1OCC`: -4.87%; for `COc1ccc(C(=O)NC2CC(C)(C)Cc3c2cnn3-c2ccccc2C)o1` (centres undefined): 0.26%. Regarding `CCOC1=C2CN(S(=O)(=O)c3ccc(C)cc3)[C@H](c3cccs3)C[C@H]2[C@H]2C(=O)N(c3ccccc3)C(=O)[C@H]2C1`, the inhibition was 1.5%. The same measure for `CC(=O)Nc1ccc(OC(=O)COc2ccc(Br)cc2)cc1`: 1.05%. The same measure for `C=C(C)c1cccc(C(C)(C)NC(=O)NC2CCCC2)c1`: -0.33%. The same measure for `CCOc1ccc(NC(=O)c2ccc(NC(=O)COC(=O)c3ccc(NC(=O)CC#N)cc3)cc2)cc1`: 7.32%; for `COc1ccc(-c2cc(NC(C)=O)c3ncc(-c4cc(OC)c(OC)c(OC)c4)n3c2)cn1`: -10.3%. As for `Cc1onc(-c2ccccc2)c1-c1nnc(COC(=O)c2ccc(N(C)C)cc2)o1`, the inhibition was 99.9% (active). With `Cc1ccccc1NC(=O)CSC1=NCCN1`, the inhibition was -2.31%. The same measure for `COc1cccc(C=CC(=O)C=CC=Cc2ccccc2)c1`: -3.17%; for `N#CC1(NC(=O)COC(=O)CSc2ccc(F)cc2)CCCCC1`: -5.4%. In the case of `Cc1cccc(N2CCN(Cc3c(C)n(C)n(-c4ccccc4)c3=O)CC2)c1C`, the inhibition is 12.1%. On to `C/C(=N\NC(=O)c1ccc2ccccc2c1)c1cccnc1`, for which the inhibition was -15.4%.

Regarding `COc1ccc(CNS(=O)(=O)c2ccc(NC(=O)N3CCCCC3)cc2)cc1`, the inhibition was 33.3% (active). In the case of `Cc1ccc([C@@H]2CC(=O)[C@@H]3CN(S(=O)(=O)c4ccc(C)cc4)[C@H](c4ccccc4F)C[C@@H]3N2S(=O)(=O)c2ccc(Cl)cc2)cc1`, the inhibition is -10%. As for `CCOc1ccc(CN(Cc2ccco2)C(c2cccs2)c2nnnn2C(C)(C)C)cc1` (centres undefined), the inhibition is 18.8%.

As to `CC(O)(c1cccc(F)c1)c1nc(-c2ccc3c(c2)OCO3)cs1` (centres undefined), the inhibition was 1.89%. For `COc1ccc(NC(=O)C(CC(C)C)NC(=O)C2CCC(C)CC2)cc1` (centres undefined) the value was 0.68%; for `CCOC(=O)C1CCN(Cc2nnc(-c3cccc(Br)c3)o2)CC1`, 35.9% (active); for `COc1ccc(S(=O)(=O)Nc2cc(C)on2)cc1NC(C)=O`, -12.3%. `COc1ccc(S(=O)(=O)Nc2cccnc2)c(Cl)c1Cl`: the inhibition was 9.26%. The same measure for `CC(C)C1CC2=C(C(=O)OC(C)(C)O2)C(c2ccc(F)cc2)O1` (centres undefined): -37.3%; for `Cc1nc2c(OCc3cccc(Cl)c3)cccn2c1N(C)CC1CC1`: 68.1% (active). The same measure for `Cc1ccc(CN2CC(C(=O)NNC(=O)Cn3ccc(C(F)(F)F)n3)CC2=O)cc1` (centres undefined): -4.1%. As for `Cc1cc2oc(=O)cc(CN(C)Cc3ccccc3)c2cc1Cl`, the inhibition is -3.35%. For `CCc1ccc(NC(=O)CN2C(=O)COc3ccc(S(=O)(=O)N4CCCC4)cc32)cc1`, the inhibition was -15.9%. For `COc1ccc(C(C#N)=C2C=CC(=NO)c3ccccc32)cc1` the value was 22%; for `CC1CCN(CCCn2c(SCC(=O)NC3CCCC3)nc3ccccc3c2=O)CC1`, 31.2% (active). As for `COc1ccccc1Oc1ccc(S(=O)(=O)Nc2cccnc2)cc1`, the inhibition was 35.1% (active).

Turning to `CC(C)(C)OC(=O)N1CCN(C(=O)c2[nH]c(C(F)(F)F)nc2-c2ccccc2)CC1`, the inhibition is -33.3%. As to `CSc1ncccc1C(=O)NCC(c1ccco1)N1CCCCC1` (centres undefined), the inhibition was 34.8% (active). The same measure for `O=S1(=O)C[C@@H](N2CCN(CCO)CC2)[C@H](COCc2ccccc2)N1`: 8.79%; for `CN(Cc1ccccc1F)c1cc2c(c3c1ccn3C)C1CCC2O1` (centres undefined): -40.5%; for `O=C(CCN1CCN(c2ccccc2)CC1)NNC(=S)Nc1ccccc1`: 17.2%. The same measure for `CN(C)CCOCCOc1ccc(Cl)c2ccccc12`: -1.32%. For `O=Cc1cn(CCOc2ccc(F)cc2)c2ccccc12` the value was 7.49%; for `Cc1cccc(CSc2nc3c(c(=O)n2C)SCC3)c1`, 55.3% (active); for `CC(C)C1C(=O)N(Cc2cn(CCC3OCCO3)nn2)CCS(=O)(=O)N1Cc1ccc(-c2ccccc2C(F)(F)F)cc1` (centres undefined), -16.4%. For `CCN(CC(=O)Nc1c(F)cccc1F)C(=O)Cc1cccs1`, the inhibition is -16.3%. With `OCCc1ccc(NCCc2ccco2)cc1`, the inhibition was 0.71%. The same measure for `CCOC(=O)[C@H]1Nc2ccc(Cl)cc2[C@@H]2[C@H]1C1CC(c3ccccc31)N2C(=O)OCc1ccccc1` (some centres undefined): 6.68%; for `Nc1nc2c(ncn2[C@@H]2O[C@H](CNCc3ccc(OCCCN4CCOCC4)cc3)[C@@H](O)[C@H]2O)c(=O)[nH]1`: -12.3%.

In the case of `COc1cc(C(=O)NCc2ccc3c(c2)cc(C)n3C)cc(OC)c1OC`, the inhibition was -1.03%. The same measure for `CC(=O)c1c(O)cc2n(c1=O)-c1ccc(Cl)cc1C2(C)C`: -13.4%; for `COc1ccc(-c2cc(C(=O)N(C)CC(=O)Nc3ccccc3Cl)c3ccccc3n2)cc1OC`: 21% (active). Turning to `c1ccc(Cc2c(-c3ccco3)nc3c4ccccc4ccn23)cc1`, the inhibition was -25.9%.

With `CCc1ccc(NC(=O)C(=O)N/N=C(\C)CC(=O)NCCOC)cc1`, the inhibition is -7.5%.

As to `CC(=O)N1c2ccc(S(=O)(=O)N3CCC(C(=O)N4CCN(c5ccccc5)CC4)CC3)cc2CC1C` (centres undefined), the inhibition was 10.8%.

Take `COc1ccc(-c2nc3ccc(Br)cn3c2Cc2ccc(C)cc2)cc1OC`: the inhibition is -18.2%. For `FC(F)(F)c1cccc(NC(=S)Nc2cccc(Cl)c2)c1` the value was 27.5% (active); for `CN1CCN(CCCCOc2ccccc2-c2ccccc2)CC1`, -6.34%. For the compound `O=C(OCc1nnc(-c2ccccc2)o1)c1cc(=O)[nH]c2ccccc12`, the inhibition was -2.41%. Consider `O=C(Nc1nnc([C@H]2C[C@H](O)[C@@H](CO)O2)s1)c1cccc(Cl)c1`, for which the inhibition was -7.54%. Turning to `COc1ccccc1CNC(=O)Cn1c(=O)oc2cc(Cl)ccc21`, the inhibition is -12.3%.

With `O=C(NC1CCCCC1)C1CCC(CNS(=O)(=O)c2ccccc2)CC1` (centres undefined), the inhibition was 2.63%.

For `CCN(CC)CCn1c2c(c(SCC(=O)Nc3ccc(C(C)C)cc3)nc1=O)CCC2`, the inhibition is 7.72%. As for `COC(=O)C1=C(C)N(C)C(=O)NC1c1ccc([N+](=O)[O-])o1` (centres undefined), the inhibition is 0.09%. The same measure for `COc1ccc2[nH]c(=O)c(CN(Cc3cccnc3)S(=O)(=O)c3ccccc3F)cc2c1`: 30.8% (active). With `COc1cc(S(=O)(=O)N(Cc2cccs2)C2CC2)ccc1-n1cnnn1`, the inhibition is -5.47%. Take `C[N+]1(CC(O)COc2ccccc2)CCN(C(=O)c2ccc([N+](=O)[O-])cc2)CC1` (centres undefined): the inhibition is -2.65%.
